Compound activity as filed in PubChem.
ATXN2 expr inh = ATXN2 expression inhibition. HEK-293 ATXN2-luciferase reporter, luminescence, 24 h. Potency, µM (series often up to 57 µM), without a hit: at the top dose activity change, negative = inhibition, usual class: inhibitors. 360,000 tested, 0.72% active. AID 1745845; further: on the % scale 0 is the no-effect control and ±100 the full control effect; nearly all actives have a fitted effect of over 55% in size
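qHTS (up to 57 uM final) was run with 24 h compound exposure of reporter cells at 37 °C. Each well was multiplexed: SteadyGlo luminescence measured ATXN2-luciferase expression after a fluorogenic Gly-Phe-AFC viability readout (25 uM final).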
TGFb inhibitor = blocks TGF-b signaling. HepG2 CAGA-GFP TGF-b/SMAD3 reporter, GFP fluorescence, 18 h; TGF-beta stimulated, 500 pg/mL final. Potency, µM (doses to about 46.1 µM), for the others: at the highest dose activity, negative = inhibition, most hits filed as inhibitors. 410,000 tested, 1.2% active; further: on the % scale 0 is the no-effect control and ±100 the full control effect; nearly all actives have a fitted effect of over 65% in size
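TGF-beta reporter screen: HEPG2 CAGA-GFP, 1% FBS, 500 pg/mL TGF-beta final, 18 h; per-cell GFP summed per well; curves fitted and categorized by class.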
S2 tox = viability counter-screen for ATXN expression inhibitors; S2 cells (HEK-293 line with an ATXN2-luciferase reporter) viability, CellTiter-Fluor protease fluorescence, 24 h; Potency, µM (series often up to 56.7 µM), hits mostly cytotoxic; 400,000 tested, 0.49% active; further: nearly all actives have a fitted effect of over 40% in size
HepG2 tox = counter-screen for TGF-b inhibitors: cytotoxicity in HepG2 cells | HepG2 CAGA-GFP viability, ATP luminescence, 18 h | Potency, µM (titrated, usually from 46.1 µM), for the others: top-dose activity change, negative = cytotoxicity, actives largely listed as cytotoxic | 410,000 tested, 0.76% active | AID 588856
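CellTiter-Glo luminescence gave cytotoxicity after 18 hours at 37 degrees C. The cells were HepG2 CAGA-GFP in 1% FBS DMEM, stimulated with 500 pg/mL TGF-beta after compound addition. %Activity was normalised to no-cell wells (complete cell-killing) and DMSO (no toxicity), and curves were fitted and classified.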
KB-3-1 cytotox = kills parental KB-3-1 adenocarcinoma cells; KB-3-1 viability, CellTiter-Glo ATP luminescence, 72 h; Potency, µM (top dose mostly 46.1 µM), hits mostly cytotoxic; 400,000 tested, 1.4% active; AID 1347075; further: on the % scale 0 is the no-effect control and ±100 the full control effect; nearly all actives have a fitted effect of over 60% in size
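Cytotoxicity measured as CellTiter-Glo luminescence after 72 h at 37 C. Compound titrations were pinned onto drug-naive KB-3-1 parental adenocarcinoma cells grown in DMEM with 10% FBS, and normalized data fitted to concentration-response curves.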
KB-V1 cytotox = kills drug-selected multidrug resistant KB-V1 cells; KB-V1 MDR cells viability, CellTiter-Glo, 72 h; Potency, µM (titrated, usually from 46.1 µM), hits mostly cytotoxic; 400,000 tested, 3.4% active; further: on the % scale 0 is the no-effect control and ±100 the full control effect; nearly all actives have a fitted effect of over 60% in size
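Following 72 h at 37 degrees C with compound, KB-V1 cell viability was read by CellTiter-Glo luminescence, medium being phenol-red-free DMEM plus 10% FBS; concentration-response parameters came from normalized, curve-fitted qHTS data.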
* hit, by the source's call; i = inactive; ? = inconclusive; . = no result shown; ! = a repeat was not active. Shown are actives, neighbours in structure and some others; about 5.9% of the full set was active somewhere. The call rests on the fitted dose curve; in most records, active means well fitted curve in the direction sought with a large enough effect; inconclusive means small, poorly fitted or top-dose-only effect, or another doubt; inactive means no such curve, though single readings can be large; an effect the other way counts as inactive or inconclusive. Potency means the concentration at half of the fitted maximal effect.

SMILES	ATXN2 expr inh	TGFb inhibitor	S2 tox	HepG2 tox	KB-3-1 cytotox	KB-V1 cytotox
CSc1cccc(NC(=O)C2CCCN(C(=O)c3cnn(-c4ccc(F)cc4)c3-n3cccc3)C2)c1 (stereo not given)	.	18µM*	.	-26%	.	.
O=C(CN1C(=O)c2ccccc2S1(=O)=O)c1ccc(Cl)cc1Cl	2µM*	-5%	i	-7%	i	i
Cc1nc2ccn(Cc3cccnc3)c(=O)c2cc1C(=O)N1CCN(c2ccccc2)CC1	8%	-28%	i	-1%	i	i
CCCCN1C(=O)C(O)(CC(=O)c2ccc(C)cc2C)c2cc(Br)ccc21 (stereo not given)	?	?	.	-105%	i	i
O=C(N/N=C/c1cc(Cl)ccc1O)c1ccc(Br)cc1	4.5µM*	-16%	i	-18%	?	?
Cc1ncsc1CCOC(=O)c1ccc(N2CCOCC2)c([N+](=O)[O-])c1	-14%	10%	i	-13%	i	i
Cc1cn(C2CC3OCC(NC(=O)C(Cc4ccccc4)NC(=O)OC(C)(C)C)C3O2)c(=O)[nH]c1=O (stereo not given)	.	-2%	.	3%	.	.
Cc1ccc(/C=C/c2nc3ccccc3c(=O)n2CCc2ccccc2)cc1	-5%	-7%	i	4%	i	2.6µM*
CCCCCNC(=O)C(c1ccc(OC)cc1)n1c(=O)c(-c2ccco2)nc2ccccc21 (stereo not given)	.	.	.	.	?	18µM*
CCc1ccccc1Nc1cc(C(=O)NCCc2ccccc2)c2ccccc2n1	?	?	?	-36%	i	i
CCOc1ccccc1NC(=O)C1CCN(S(=O)(=O)c2cccc3nonc23)CC1	12%	-16%	i	6%	i	i
C/C=C/c1ccc(OCC(=O)N(C)CC(=O)Nc2ccc(F)cc2)c(OC)c1	2%	-7%	i	1%	i	16µM*
COc1ccc(OC)c(C(=O)Cn2nnc(-c3ccc(N4CCOCC4)cc3)n2)c1	-8%	2%	i	9%	21µM*	i
CCOC(=O)N1CCC(NC(=O)c2cc(COc3ccccc3SC)on2)CC1	5%	-26%	i	-17%	i	9.2µM*
COc1cc(NC(=O)C2CC(c3cccc(Br)c3)=NO2)cc(OC)c1OC (stereo not given)	-17%	?	.	-25%	i	?
CC(C)=CCOc1ccc(/C=C/C(=O)c2ccc(OCC=C(C)C)cc2OCC(=O)O)cc1	-12%	.	i	.	.	.
COc1ccc(OC)c(C(C(=O)NCc2ccco2)N(C(=O)Cn2nnc3ccccc32)C2CC2)c1 (stereo not given)	16%	10%	i	-24%	i	6.5µM*
COc1ccc(-c2csc3nc(-c4ccc(F)cc4)oc(=O)c23)cc1OC	2%	1%	i	-13%	i	i
O=C(NC1CC1)c1ccc(CN(c2ccccc2)S(=O)(=O)c2ccccc2)cc1	-14%	0%	i	0%	i	?
CN(Cc1ccccc1)C(=O)c1ccc(CSc2nc3cccnc3n2Cc2ccccc2F)cc1	?	?	.	13µM*	i	i
COC(=O)[C@H](Cc1ccccc1)N(Cc1ccc(C)cc1)S(C)(=O)=O	.	-10%	.	-31%	?	?
CCC(Cc1ccccc1)NC(=O)CN1C(=O)COc2ccc(S(=O)(=O)N3CCCCCC3)cc21 (stereo not given)	5%	-15%	i	-20%	i	i
CC(=O)Nc1c(Cl)cc2c(c1Cl)Cc1cc(C#N)ccc1-2	10%	-4%	i	-4%	1.2µM*	0.92µM*
CC1Cc2ccccc2N1C(=S)Nc1ccc(S(N)(=O)=O)cc1 (stereo not given)	-11%	-10%	i	-11%	?	18µM*
CCn1c2ccccc2c2cc(NC(=O)COC(=O)c3cccc(S(=O)(=O)NC)c3)ccc21	16µM*	-7%	i	-10%	i	i
SMILES	ATXN2 expr inh	TGFb inhibitor	S2 tox	HepG2 tox	KB-3-1 cytotox	KB-V1 cytotox
CCOC(=O)c1c(C)[nH]c(C)c1S(=O)(=O)N1CCCC(C(=O)N2CCN(c3ccccc3F)CC2)C1 (stereo not given)	4%	-2%	i	1%	i	i
COc1cc(/C=N/NS(=O)(=O)c2ccc(C)cc2)ccc1OCc1ccc(C(=O)O)cc1	2%	16%	i	-1%	i	i
Cc1[nH]cnc1-c1ccc(Cl)cc1	16%	.	i	.	.	.
CCCCOC(=O)CSc1nnc(-c2cc(OC)c(OC)c(OC)c2)o1	0%	7%	i	-21%	i	i
O=C(CCCCCCCCC(=O)N1CCCCC1)N1CCCCC1	-21%	-26%	i	-6%	?	2.3µM*
COc1ccc(NC(=O)c2oc3ccccc3c2NC(=O)C2CC2)cc1	-9%	16%	i	-14%	i	10µM*
O=C(COC(=O)c1ccc2[nH]c3c(c2c1)CCCC3)Nc1ccccc1Cl	-13%	1%	i	-5%	i	i
CC(C)NC(=O)N1Cc2cc(C(=O)NC3CCCC3)nc(-c3cccc(-c4cccnc4)c3)c2[C@H]1CCO	-16%	.	?	.	i	i
Cn1c(NCc2ccccc2F)nc2ccccc21	19%	?	i	-16%	i	i
COCCNC(=O)C1(C)CCCN(C(=O)c2ccc3snnc3c2)C1 (stereo not given)	1%	-6%	i	-20%	i	i
COc1cc(C(=O)NCCC(C)C)ccc1OCc1ccc(Cl)cc1Cl	12%	-9%	i	-7%	?	15µM*
CN(C(=O)c1ccc(-c2nn(C)c(=O)c3ccccc23)cc1)C1CCCCC1	-8%	-1%	i	-2%	18µM*	4.1µM*
O=C(NC1CCCC1)C(c1ccco1)N(Cc1ccccc1)C(=O)c1csnn1 (stereo not given)	3%	?	i	-9%	i	13µM*
